Source: PubChem BioAssay AID1159580 (chemical genetic matrix, 2015)
Several values for one entry are separate records, joined by “and”; a condition that tells them apart may be missing. Equal entries are not always repeated. In all, about 5,500 compounds went through this assay and about 2,000 (36%) were called active. Another 18% or so got no clear call; they are omitted. Some of the results follow. Unmarked numbers belong to inactive results. Cut-off read from the data, not from the text of the source: active = normalized growth mostly below about 0.91 (no sharp cut-off); inconclusive = no clear call, values can overlap the other calls; inactive = mostly above about 0.92.

Assay: chemical genetic growth profiling, strain panel (AID 1159580);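 note: tested at 20 µM; growth read once vehicle control cultures reached saturation at 30 °C; 1 = growth at the plate median or of vehicle wells; lower values mean less growth of the strain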
Settings: S. cerevisiae deletion strains, growth OD

CCCC(C)C1(CC)C(=O)N=C(S)NC1=O (stereo unspecified)
normalized growth (locus YAL013W, strain DEP1, active compounds read low): 1.01
normalized growth (locus YAL021C, strain ccr4, active compounds read low): 0.993
normalized growth (locus YAL026C, strain drs2, active compounds read low): 0.994
normalized growth (locus YAL030W, strain snc1, active compounds read low): 0.983
normalized growth (locus YBL061C, strain skt5, active compounds read low): 1.01
normalized growth (locus YBR009C, strain hhf1, active compounds read low): 0.992
normalized growth (locus YBR021W, strain FUR4, active compounds read low): 1.01
normalized growth (locus YBR023C, strain chs3, active compounds read low): 0.989
normalized growth (locus YBR171W, strain sec66, active compounds read low): 0.993
normalized growth (locus YBR229C, strain ROT2, active compounds read low): 1.01
normalized growth (locus YBR231C, strain swc5, active compounds read low): 1.01
normalized growth (locus YBR279W, strain paf1, active compounds read low): 0.998
normalized growth (locus YCL011C, strain gbp2, active compounds read low): 1.01
normalized growth (locus YCL016C, strain dcc1, active compounds read low): 0.995
normalized growth (locus YCL029C, strain bik1, active compounds read low): 0.557 (active)
normalized growth (locus YCL061C, strain MRC1, active compounds read low): 1
normalized growth (locus YCL069W, strain vba3, active compounds read low): 1
normalized growth (locus YCR088W, strain abp1, active compounds read low): 0.984
normalized growth (locus YDL005C, strain med2, active compounds read low): 0.987
normalized growth (locus YDL035C, strain GPR1, active compounds read low): 1.02
normalized growth (locus YDL040C, strain nat1, active compounds read low): 0.993
normalized growth (locus YDL074C, strain BRE1, active compounds read low): 1.06
normalized growth (locus YDL101C, strain DUN1, active compounds read low): 1.01
normalized growth (locus YDL134C, strain PPH21, active compounds read low): 1
normalized growth (locus YDL185W, strain tfp1, active compounds read low): 1.01
normalized growth (locus YDL192W, strain arf1, active compounds read low): 0.0766 (active)
normalized growth (locus YDR001C, strain nth1, active compounds read low): 1
normalized growth (locus YDR069C, strain doa4, active compounds read low): 0.996
normalized growth (locus YDR101C, strain arx1, active compounds read low): 0.371 (active)
normalized growth (locus YDR137W, strain rgp1, active compounds read low): 0.908
normalized growth (locus YDR150W, strain NUM1, active compounds read low): 1.02
normalized growth (locus YDR159W, strain sac3, active compounds read low): 0.971
normalized growth (locus YDR162C, strain NBP2, active compounds read low): 1.02
normalized growth (locus YDR195W, strain ref2): 0.979
normalized growth (locus YDR297W, strain sur2, active compounds read low): 0.997
normalized growth (locus YDR318W, strain mcm21, active compounds read low): 0.0671 (active)
normalized growth (locus YDR334W, strain swr1, active compounds read low): 0.998
normalized growth (locus YDR335W, strain msn5, active compounds read low): 0.993
normalized growth (locus YDR388W, active compounds read low): 0.0597 (active)
normalized growth (locus YDR392W, strain spt3, active compounds read low): 0.977
normalized growth (locus YDR502C, strain sam2, active compounds read low): 0.0887 (active)
normalized growth (locus YEL003W, strain gim4, active compounds read low): 0.997
normalized growth (locus YEL037C, strain rad23, active compounds read low): 1
normalized growth (locus YEL061C, strain CIN8 (second series), active compounds read low): 0.997
normalized growth (locus YEL061C, strain CIN8, active compounds read low): 1
normalized growth (locus YER015W, strain faa2, active compounds read low): 0.998
normalized growth (locus YER016W, strain bim1, active compounds read low): 1.01
normalized growth (locus YER110C, active compounds read low): 0.157 (active)
normalized growth (locus YER111C, strain swi4, active compounds read low): 1.01
normalized growth (locus YER155C, strain BEM2 (second series), active compounds read low): 0.986
normalized growth (locus YER155C, strain BEM2, active compounds read low): 1.01
normalized growth (locus YER167W, strain BCK2, active compounds read low): 1.02
normalized growth (locus YFR010W, strain ubp6, active compounds read low): 1.01
normalized growth (locus YGL078C, strain dbp3, active compounds read low): 0.095 (active)
normalized growth (locus YGL086W, strain mad1, active compounds read low): 0.0546 (active)
normalized growth (locus YGL167C, strain pmr1, active compounds read low): 0.991
normalized growth (locus YGL173C, strain kem1, active compounds read low): 0.99
normalized growth (locus YGL227W, strain vid30, active compounds read low): 0.981
normalized growth (locus YGL240W, strain doc1, active compounds read low): 0.982
normalized growth (locus YGL248W, strain PDE1, active compounds read low): 1.01
normalized growth (locus YGL253W, strain hxk2, active compounds read low): 1.01
normalized growth (locus YGR078C, strain PAC10, active compounds read low): 1.03
normalized growth (locus YGR135W, strain pre9, active compounds read low): 0.0693 (active)
normalized growth (locus YGR229C, strain SMI1, active compounds read low): 1.01
normalized growth (locus YGR252W, strain gcn5, active compounds read low): 0.187 (active)
normalized growth (locus YHR013C, strain ard1, active compounds read low): 0.997
normalized growth (locus YHR027C, strain rpn1, active compounds read low): 0.996
normalized growth (locus YHR030C, strain SLT2, active compounds read low): 1.01 and 0.984
normalized growth (locus YHR079C, strain IRE1 (second series), active compounds read low): 0.407 (active)
normalized growth (locus YHR079C, strain IRE1, active compounds read low): 0.979
normalized growth (locus YHR094C, strain hxt1, active compounds read low): 0.0939 (active)
normalized growth (locus YHR129C, strain ARP1, active compounds read low): 1.01
normalized growth (locus YHR142W, strain chs7, active compounds read low): 0.986
normalized growth (locus YHR200W, strain rpn10, active compounds read low): 0.0912 (active)
normalized growth (locus YIL066C, strain RNR3, active compounds read low): 1.03
normalized growth (locus YIL073C, strain SPO22, active compounds read low): 1.11
normalized growth (locus YIL125W, strain kgd1, active compounds read low): 0.141 (active)
normalized growth (locus YIR030C, strain dcg1, active compounds read low): 0.185 (active)
normalized growth (locus YJL092W, strain hpr5, active compounds read low): 0.991
normalized growth (locus YJL095W, strain BCK1 (second series), active compounds read low): 0.995
normalized growth (locus YJL095W, strain BCK1, active compounds read low): 1 and 0.991
normalized growth (locus YJL115W, strain asf1, active compounds read low): 0.988
normalized growth (locus YJL129C, strain trk1, active compounds read low): 0.962
normalized growth (locus YJL134W, strain LCB3, active compounds read low): 1.01
normalized growth (locus YJL154C, strain vps35, active compounds read low): 0.987
normalized growth (locus YJL164C, strain tpk1, active compounds read low): 0.995
normalized growth (locus YJL166W, strain qcr8, active compounds read low): 0.975
normalized growth (locus YJL168C, strain set2, active compounds read low): 0.123 (active)
normalized growth (locus YJL187C, strain SWE1 (second series), active compounds read low): 1
normalized growth (locus YJR043C, strain POL32, active compounds read low): 1.02
normalized growth (locus YJR066W, strain TOR1, active compounds read low): 0.945
